Out of some 230,000 compounds screened, about 1,500 (0.65%) were called active.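 The calls were made as follows: active = pattern-corrected inhibition of lipid staining of at least 50% with the nuclear-stain viability signal not falling by more than 50%; inactive = the rest, inconclusive results apart.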 What follows is part of a selection rich in actives, with near analogues and random picks from the rest.

What is called inhibition is the drop in the measured response relative to a control, in per cent.

This assay in a line: TAG lipid buildup reduction in H9c2 cells – cell-based, uHTS, fluorescence, primary screen (AID 651582).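 As to inhibition: 0% = DMSO wells and 100% = triacsin C control wells.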 The following applies: Nile Red lipid (TAG) fluorescence, at 12.5 µM, cells loaded with 200 µM oleic acid; DAPI nuclei signal change (viability), lower = more cytotoxic: measured here: DAPI nuclei count viability; inhibition: stronger effect = higher value.
Consider `CCCn1c(N)c(C(=O)CSc2nnc(Cc3cccs3)n2C2CC2)c(=O)[nH]c1=O`, for which the DAPI nuclei signal change (viability), lower = more cytotoxic was -3.34% and the inhibition was 5.02% (inactive).
For `CCCCCCCCNS(=O)(=O)CCNC1CCCCC1` the same measures were -4.65% and 5.91% (inactive).
For `O=C(COc1ccc(Br)cc1)OCC(=O)c1ccc[nH]1` the same measures were 0.498% and -0.551% (inactive).
For `Cc1cc(Oc2ccccc2)nc(N2CCOCC2)n1` the same measures were 6.77% and -9.8% (inactive).
For `COc1ccc(OC)c(/C=C/C(=O)c2ccc3c(c2)OCO3)c1`, the DAPI nuclei signal change (viability), lower = more cytotoxic is 4.46% and the inhibition is 9.85% (inactive).
For `COc1ccc(Nc2cc(=O)oc3ccccc23)cc1` the same measures were -14.8% and 52.3% (active).
For `CN(CC(=O)Nc1ccc(F)cc1)C(=O)c1ccc(-c2ccc(Cl)cc2)o1` the same measures were 0.479% and -10.2% (inactive).
Take `C=CCC[C@H](Cc1ccc(F)cc1)C(=O)OC[C@@H](Cc1c[nH]c2ccccc12)NC(=O)[C@H](CC=C)CC(=O)N[C@H](CO)Cc1ccccc1`: the DAPI nuclei signal change (viability), lower = more cytotoxic was 1.3% and the inhibition was 20.3% (inactive).
For `COc1ccc(S(=O)(=O)N2CCCCC2c2cc(C(=O)NCc3ccc(F)cc3)no2)cc1` (stereo unspecified) the same measures were -7.14% and 11.8% (inactive).
For the compound `COc1ccc2sc(-c3ccc(N(C)C)cc3)c(-c3ccc4cc[nH]c4c3)c2c1`, the DAPI nuclei signal change (viability), lower = more cytotoxic is 224% and the inhibition was 24.3% (inactive).
`CCc1nc2c(OCc3ccc(F)c(F)c3)cccn2c1N(C)C(=O)c1ccco1`: the DAPI nuclei signal change (viability), lower = more cytotoxic worked out at -19.3% and the inhibition was 7.19% (inactive).
For `O=C(Nc1ccccc1)Oc1cccc2cccnc12` the same measures were -22.4% and 63.4% (active).
In the case of `CCCCCC(=O)Nc1ccc2oc(-c3ccncc3)nc2c1`, the DAPI nuclei signal change (viability), lower = more cytotoxic is -5.68% and the inhibition was 4.08% (inactive).
For `CCc1nc2c(OCC(=O)C(C)(C)C)cccn2c1N(C)C(=O)c1ccccc1F` the same measures were -14.1% and 14.9% (inactive).
For `Cc1cc(C)n(-c2cc(Oc3ccccc3)ncn2)n1` the same measures were 6.79% and -18.3% (inactive).
For `COc1ccc(-c2sc3ccc(OC)cc3c2C#Cc2ccccn2)cc1` the same measures were 5.72% and 13.1% (inactive).
As to `C(=N/Nc1cc(N2CCOCC2)nc(N2CCOCC2)n1)/c1ccccc1`, the DAPI nuclei signal change (viability), lower = more cytotoxic was -80.2% and the inhibition was 126% (inactive).
For `CCOC(=O)/C=c1\s/c(=C\c2ccc(C#N)cc2)c(=O)n1CC(=O)Nc1cccc(C)c1C` the same measures were -32.2% and 50.4% (active).
For `CCOC(=O)C1(C)CCCN(C(=O)c2ccc(N(C)C)cc2)C1` (stereo unspecified) the same measures were 5.71% and -6.89% (inactive).
For `Cc1cccc(-c2cnc(C(O)c3ccc4ccccc4c3)[nH]2)c1` (stereo unspecified) the same measures were 0.713% and -12.6% (inactive).
Turning to `COc1ccccc1-n1c(=S)[nH]c2c(sc(=S)n2-c2ccc(C)cc2C)c1=O`, the DAPI nuclei signal change (viability), lower = more cytotoxic came to -48.2% and the inhibition was 65.4% (active).
For `O=[N+]([O-])c1ccc(C=NN=Cc2ccc([N+](=O)[O-])cc2)cc1`, the DAPI nuclei signal change (viability), lower = more cytotoxic came to -4.6% and the inhibition is 6.59% (inactive).
For `CC(=O)c1cccc(-c2cnc3c(NC=O)cc(-c4cccc(C(=O)N(C)C)c4)cn23)c1` the same measures were -7.72% and 11.7% (inactive).
With `c1ccc2cc3c(NCCN4CCOCC4)ccnc3cc2c1`, the DAPI nuclei signal change (viability), lower = more cytotoxic is 65.1% and the inhibition was 70.1% (active).
For `N#Cc1ccc(-c2ccc3nccn3c2)cc1` the same measures were 18.4% and -21.5% (inactive).
For `CC(=O)NC(c1ccccc1)c1nc(-c2cccc(C(C)C)c2)cs1` (stereo unspecified) the same measures were -1.3% and 8.58% (inactive).
For `COc1cc(Cn2c3ccc(NC(=O)CC(C)c4ccccc4)cc3c(=O)n2C)ccc1F` (stereo unspecified) the same measures were 6.84% and 4.12% (inactive).
For `CC(=O)NCc1ccc(-c2csc(NC(=O)CCCc3nc4ccccc4c(=O)[nH]3)n2)cc1`, the DAPI nuclei signal change (viability), lower = more cytotoxic is 0.981% and the inhibition was 12% (inactive).
For `COCCNc1ncnc2c1ncn2[C@H]1CN(CCN2CCOCC2)C[C@@H](CO)O1`, the DAPI nuclei signal change (viability), lower = more cytotoxic came to -0.911% and the inhibition was 0.573% (inactive).
For `Cc1nc2c(OCC(=O)C(C)(C)C)cccn2c1N(C)Cc1cccs1` the same measures were 21.8% and -5.32% (inactive).
Consider `COc1cc(OC)cc(C(=O)NNC(=O)CCOc2ccccc2OC)c1`, for which the DAPI nuclei signal change (viability), lower = more cytotoxic was -6.59% and the inhibition was 7.42% (inactive).
For `O=C(Nc1cccc(C(=O)O)c1)/C(=C\c1ccccc1)NC(=O)c1ccc(Br)o1` the same measures were -3.36% and 6.66% (inactive).
For `NNC(=O)c1nnn(-c2nonc2N)c1CN1CCCC1` the same measures were -4.78% and -6.85% (inactive).
For `CCN1C[C@@H]2[C@@H]3C(=O)N(Cc4ccccc4)C(=O)[C@@H]3[C@](C)(C1=O)N2C(=O)c1ccc(C(C)(C)C)cc1` the same measures were -6.19% and 19.2% (inactive).
As for `Cc1nnc(N/N=C/c2ccccn2)[nH]c1=O`, the DAPI nuclei signal change (viability), lower = more cytotoxic is -33.8% and the inhibition is 53.3% (active).
As for `Cc1nn(C)cc1/C=N/NC(=O)c1sc2ccccc2c1Cl`, the DAPI nuclei signal change (viability), lower = more cytotoxic was 6.2% and the inhibition was -14.7% (inactive).
For `CC(=O)c1cccc(-c2ccc(CN3C(CC(C)C)C(=O)N(Cc4cn(CC5CCCCC5)nn4)CCS3(=O)=O)cc2)c1` (stereo unspecified) the same measures were -20.7% and 52.2% (active).
For `O=C(OCCN1C(=O)c2ccccc2C1=O)[C@@H]1CC(O)CN1S(=O)(=O)c1ccccc1[N+](=O)[O-]` (stereo partly specified) the same measures were -0.22% and -9.02% (inactive).

(Values after PubChem BioAssay AID651582 (Sanford-Burnham Center for Chemical Genomics, 2012).)
